Assay results taken from the supplement of paper PMC10849652.
Of roughly 8,800 targets only a part is listed; those with a hit were picked by preference. About 0.5% of all pairs of compound and target were hits.

What was measured:
Test in all cases: log2 fold change, soluble protein after heating vs DMSO (PISA); higher = thermal stabilisation; K562 lysate, 10 uM; active = over 0.2 and 3.5 SD of the protein, either way, in both replicates (recomputed)
[1] = compound: C1=CC=C(C=C1)[C@H](COC2=CC3=C(C=C2)NC(=O)N3)NC(=O)C4=CC=CN(C4=O)CC5=CC(=C(C=C5)F)F
How it was run: (§1)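 A 30 min treatment with 10 μM compound was applied to crude K562 extract at 1 mg/mL protein in PBS pH 7.4 with 1 mM MgCl2. Heating for 3 min spanned 48°C-58°C, after which aliquots were pooled, adjusted to 0.5% NP-40 at 4°C and spun at 21,000xg for 90 min. TMTpro 16plex LC-MS/MS of the supernatant, with channel sums equalised, gave values recorded as log-two fold change in thermal stability against solvent controls, from duplicates.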

[2] = compound: CC1=C(SC2=C1C(=N[C@H](C3=NN=C(N32)C)CC(=O)N)C4=CC=C(C=C4)Cl)C
How it was run: as §1

[3] = compound: CC1=C2C(=CC=C1)N=C(N(C2=O)C3=CC=CC=C3C)CN4C=NC5=C(N=CN=C54)N
How it was run: as §1

[4] = compound: Cc1sc2c(c1C)C(c1ccc(Cl)cc1)=N[C@@H](CC(=O)OC(C)(C)C)c1nnc(C)n1-2
How it was run: as §1

[5] = compound: c1ccc([C@@H]2C[C@H]2NC2CCNCC2)cc1
How it was run: as §1

Measured: log2 fold change

DVL2 (UniProt O14641)
inactive: [1] -0.012 | [2] -0.01 | [3] 0.032 | [4] 0.098 | [5] -0.017

FNTB (UniProt P49356)
inactive: [1] 0.023 | [2] 0.135 | [3] 0.015 | [4] -0.008 | [5] 0.038

ESYT2 (UniProt H7BXI1)
inactive: [1] 0.004 | [2] 0.018 | [3] -0.001 | [4] 0.048 | [5] 0.036

FBXO30 (UniProt Q8TB52)
Chain of UniProt Q8TB52 (Q8TB52 whole entry, looked up): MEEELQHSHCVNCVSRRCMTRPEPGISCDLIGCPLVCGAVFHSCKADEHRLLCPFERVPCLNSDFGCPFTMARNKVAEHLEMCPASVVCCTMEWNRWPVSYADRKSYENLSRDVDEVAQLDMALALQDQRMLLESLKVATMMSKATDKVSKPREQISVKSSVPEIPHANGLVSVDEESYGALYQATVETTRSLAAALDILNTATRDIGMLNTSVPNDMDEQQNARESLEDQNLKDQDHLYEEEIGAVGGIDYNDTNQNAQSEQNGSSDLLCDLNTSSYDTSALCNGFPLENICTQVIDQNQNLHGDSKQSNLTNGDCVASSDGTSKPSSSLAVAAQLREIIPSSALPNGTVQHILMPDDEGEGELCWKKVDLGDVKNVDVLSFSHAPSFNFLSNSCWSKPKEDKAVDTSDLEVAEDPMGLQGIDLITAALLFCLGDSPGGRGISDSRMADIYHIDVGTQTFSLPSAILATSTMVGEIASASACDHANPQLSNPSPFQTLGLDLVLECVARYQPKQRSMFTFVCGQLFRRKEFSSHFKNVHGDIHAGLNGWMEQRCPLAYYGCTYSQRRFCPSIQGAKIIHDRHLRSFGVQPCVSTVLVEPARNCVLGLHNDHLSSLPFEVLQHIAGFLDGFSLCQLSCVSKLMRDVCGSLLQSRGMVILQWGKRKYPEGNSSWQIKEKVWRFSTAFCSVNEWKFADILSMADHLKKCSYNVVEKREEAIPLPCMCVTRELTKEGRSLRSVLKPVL
inactive: [1] -0.034 | [2] 0.011 | [3] -0.041 | [4] 0.036 | [5] 0.12

FBRSL1, A0A3B3IRR3
inactive: [1] 0.002 | [2] 0.005 | [3] -0.021 | [4] 0.02 | [5] -0.028

FHOD1 (UniProt Q9Y613)
inactive: [1] -0.041 | [2] 0.006 | [3] 0.043 | [4] 0.029 | [5] 0.027

EEFSEC (UniProt P57772)
Chain of UniProt P57772 (P57772 whole entry, looked up): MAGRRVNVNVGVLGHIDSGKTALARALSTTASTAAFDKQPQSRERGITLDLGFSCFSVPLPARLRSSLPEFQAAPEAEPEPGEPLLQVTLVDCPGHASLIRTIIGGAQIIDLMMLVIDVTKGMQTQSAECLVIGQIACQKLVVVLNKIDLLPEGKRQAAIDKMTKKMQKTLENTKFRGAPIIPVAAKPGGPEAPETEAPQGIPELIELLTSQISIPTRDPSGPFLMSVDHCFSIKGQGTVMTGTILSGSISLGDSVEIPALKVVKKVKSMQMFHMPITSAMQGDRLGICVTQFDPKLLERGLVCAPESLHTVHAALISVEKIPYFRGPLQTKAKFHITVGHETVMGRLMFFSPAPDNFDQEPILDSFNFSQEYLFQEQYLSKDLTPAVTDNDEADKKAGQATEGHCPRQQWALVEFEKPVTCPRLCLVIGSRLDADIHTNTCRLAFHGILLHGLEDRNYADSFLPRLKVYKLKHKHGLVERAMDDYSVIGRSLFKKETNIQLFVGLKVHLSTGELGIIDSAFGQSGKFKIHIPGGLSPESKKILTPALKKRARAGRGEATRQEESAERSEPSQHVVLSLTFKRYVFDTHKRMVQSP
inactive: [1] -0.033 | [2] -0.003 | [3] 0.009 | [4] -0.003 | [5] 0.015

DYNC1I2 isoform 5 (UniProt Q13409)
inactive: [1] 0.049 | [2] -0.03 | [3] -0.012 | [4] -0.018 | [5] 0.021

GALK1 isoform 2 (UniProt P51570)
inactive: [1] 0.014 | [2] 0.027 | [3] 0.035 | [4] 0.006 | [5] 0.073

ERBIN isoform 8 (UniProt Q96RT1)
Chain of UniProt Q96RT1 (Q96RT1 whole entry, looked up): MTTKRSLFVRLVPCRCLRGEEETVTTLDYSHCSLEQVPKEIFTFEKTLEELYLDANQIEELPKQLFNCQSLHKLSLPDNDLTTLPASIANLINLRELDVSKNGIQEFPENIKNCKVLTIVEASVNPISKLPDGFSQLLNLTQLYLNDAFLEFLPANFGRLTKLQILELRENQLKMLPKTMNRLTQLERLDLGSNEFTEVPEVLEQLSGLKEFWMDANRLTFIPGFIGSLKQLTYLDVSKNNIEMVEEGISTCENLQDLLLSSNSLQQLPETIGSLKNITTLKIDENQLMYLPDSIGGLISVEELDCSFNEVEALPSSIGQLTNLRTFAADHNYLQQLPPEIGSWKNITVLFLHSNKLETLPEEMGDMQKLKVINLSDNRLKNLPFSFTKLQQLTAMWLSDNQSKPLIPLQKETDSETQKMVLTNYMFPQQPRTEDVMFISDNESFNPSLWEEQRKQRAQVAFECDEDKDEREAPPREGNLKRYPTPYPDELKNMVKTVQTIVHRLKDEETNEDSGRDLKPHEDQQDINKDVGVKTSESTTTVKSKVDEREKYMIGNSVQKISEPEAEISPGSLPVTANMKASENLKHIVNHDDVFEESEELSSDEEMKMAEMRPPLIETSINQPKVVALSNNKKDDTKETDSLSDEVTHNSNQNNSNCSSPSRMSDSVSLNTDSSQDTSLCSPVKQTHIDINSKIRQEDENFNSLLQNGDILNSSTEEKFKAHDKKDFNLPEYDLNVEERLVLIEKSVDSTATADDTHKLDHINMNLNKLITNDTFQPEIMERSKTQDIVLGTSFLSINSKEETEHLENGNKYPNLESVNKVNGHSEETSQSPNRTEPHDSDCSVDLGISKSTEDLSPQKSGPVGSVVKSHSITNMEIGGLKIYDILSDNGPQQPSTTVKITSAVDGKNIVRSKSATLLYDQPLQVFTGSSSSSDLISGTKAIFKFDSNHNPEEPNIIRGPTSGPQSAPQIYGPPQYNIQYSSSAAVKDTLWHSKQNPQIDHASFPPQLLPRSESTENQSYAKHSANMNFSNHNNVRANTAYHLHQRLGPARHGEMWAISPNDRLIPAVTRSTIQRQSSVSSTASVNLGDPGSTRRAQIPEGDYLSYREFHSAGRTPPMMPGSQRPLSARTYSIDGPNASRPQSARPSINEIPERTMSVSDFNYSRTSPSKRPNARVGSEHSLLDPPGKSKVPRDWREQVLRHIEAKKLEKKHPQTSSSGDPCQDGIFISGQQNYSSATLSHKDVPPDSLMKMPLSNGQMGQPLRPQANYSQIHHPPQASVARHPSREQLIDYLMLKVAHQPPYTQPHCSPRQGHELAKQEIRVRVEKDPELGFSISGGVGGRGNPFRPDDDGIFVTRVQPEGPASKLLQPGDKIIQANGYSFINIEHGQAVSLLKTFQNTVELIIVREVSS
inactive: [1] -0.012 | [2] 0.02 | [3] -0.04 | [4] 0.037 | [5] -0.048

EDC4 (UniProt Q6P2E9)
inactive: [1] -0.026 | [2] 0.005 | [3] 0.027 | [4] 0.008 | [5] 0.011

FIBP (UniProt O43427)
Chain of UniProt O43427 (O43427 whole entry, looked up): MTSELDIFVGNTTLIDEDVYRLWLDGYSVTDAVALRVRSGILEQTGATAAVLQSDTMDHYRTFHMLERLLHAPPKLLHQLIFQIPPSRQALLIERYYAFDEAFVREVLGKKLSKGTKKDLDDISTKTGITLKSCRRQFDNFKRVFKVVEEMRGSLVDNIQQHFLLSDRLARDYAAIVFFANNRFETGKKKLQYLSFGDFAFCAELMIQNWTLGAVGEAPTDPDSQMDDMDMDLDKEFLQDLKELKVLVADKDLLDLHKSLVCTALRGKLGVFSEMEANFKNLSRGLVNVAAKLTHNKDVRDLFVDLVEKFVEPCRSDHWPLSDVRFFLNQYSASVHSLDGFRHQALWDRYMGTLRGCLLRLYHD
inactive: [1] -0.018 | [2] 0 | [3] -0.044 | [4] -0.027 | [5] -0.002

EXOC2 (UniProt Q96KP1)
inactive: [1] -0.01 | [2] -0.018 | [3] -0.013 | [4] -0.019 | [5] 0.063

DSTN (UniProt P60981)
Chain of UniProt P60981 (P60981 whole entry, looked up): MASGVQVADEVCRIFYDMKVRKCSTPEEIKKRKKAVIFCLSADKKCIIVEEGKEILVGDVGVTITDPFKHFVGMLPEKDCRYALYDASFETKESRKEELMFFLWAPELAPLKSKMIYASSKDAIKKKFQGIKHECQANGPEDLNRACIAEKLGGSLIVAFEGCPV
inactive: [1] 0.043 | [2] -0.051 | [3] -0.016 | [4] 0.018 | [5] -0.06

EXOC4 (UniProt Q96A65)
Chain of UniProt Q96A65 (Q96A65 whole entry, looked up): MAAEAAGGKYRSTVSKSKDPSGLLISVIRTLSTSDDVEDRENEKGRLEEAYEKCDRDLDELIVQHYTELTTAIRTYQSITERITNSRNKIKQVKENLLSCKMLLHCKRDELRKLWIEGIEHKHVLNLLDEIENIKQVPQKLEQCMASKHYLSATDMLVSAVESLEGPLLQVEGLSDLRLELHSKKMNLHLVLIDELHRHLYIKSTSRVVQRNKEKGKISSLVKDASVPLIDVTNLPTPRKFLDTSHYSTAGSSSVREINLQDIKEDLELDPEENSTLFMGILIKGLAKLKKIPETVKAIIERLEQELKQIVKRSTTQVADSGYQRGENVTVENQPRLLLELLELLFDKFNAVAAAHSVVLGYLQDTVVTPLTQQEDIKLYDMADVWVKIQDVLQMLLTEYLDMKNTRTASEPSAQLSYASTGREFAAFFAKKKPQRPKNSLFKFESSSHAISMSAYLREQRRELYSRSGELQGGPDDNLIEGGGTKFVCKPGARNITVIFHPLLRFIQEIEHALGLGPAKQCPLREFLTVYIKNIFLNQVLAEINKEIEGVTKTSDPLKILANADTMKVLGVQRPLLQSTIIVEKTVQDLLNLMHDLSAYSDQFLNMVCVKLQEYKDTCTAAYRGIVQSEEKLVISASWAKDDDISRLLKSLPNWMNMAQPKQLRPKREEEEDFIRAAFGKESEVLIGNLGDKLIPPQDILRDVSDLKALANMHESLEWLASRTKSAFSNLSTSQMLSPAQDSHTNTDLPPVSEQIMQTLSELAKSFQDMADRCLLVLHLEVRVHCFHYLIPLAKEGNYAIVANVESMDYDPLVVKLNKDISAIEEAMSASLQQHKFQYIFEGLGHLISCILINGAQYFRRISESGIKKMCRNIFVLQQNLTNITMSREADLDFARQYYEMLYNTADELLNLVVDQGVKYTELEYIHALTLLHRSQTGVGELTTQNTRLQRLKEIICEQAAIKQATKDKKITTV
inactive: [1] -0.001 | [2] 0.009 | [3] 0.016 | [4] 0.063 | [5] 0.054

EP400 isoform 5 (UniProt Q96L91)
inactive: [1] -0.008 | [2] 0.024 | [3] -0.014 | [4] 0.06 | [5] 0.016

EXOC3 (UniProt O60645)
inactive: [1] -0.026 | [2] -0.019 | [3] 0.053 | [4] -0.017 | [5] 0.08

EGLN1 (UniProt Q9GZT9)
Chain of UniProt Q9GZT9 (Q9GZT9 whole entry, looked up): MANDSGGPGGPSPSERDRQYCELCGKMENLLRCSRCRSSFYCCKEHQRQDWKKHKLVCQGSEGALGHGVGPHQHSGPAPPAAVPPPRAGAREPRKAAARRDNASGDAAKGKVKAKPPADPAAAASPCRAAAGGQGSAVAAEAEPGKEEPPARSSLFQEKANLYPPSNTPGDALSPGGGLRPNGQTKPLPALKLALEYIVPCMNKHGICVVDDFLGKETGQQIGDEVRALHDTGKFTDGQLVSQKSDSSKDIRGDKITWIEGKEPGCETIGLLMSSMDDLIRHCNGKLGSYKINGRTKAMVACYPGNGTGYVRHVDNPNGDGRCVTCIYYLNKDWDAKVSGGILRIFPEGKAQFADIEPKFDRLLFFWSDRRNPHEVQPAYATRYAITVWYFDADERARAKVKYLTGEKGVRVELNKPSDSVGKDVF
inactive: [1] 0.095 | [2] -0.023 | [3] -0.01 | [4] -0.038 | [5] -0.007

FBLL1 (UniProt A6NHQ2)
Chain of UniProt A6NHQ2 (A6NHQ2 whole entry, looked up): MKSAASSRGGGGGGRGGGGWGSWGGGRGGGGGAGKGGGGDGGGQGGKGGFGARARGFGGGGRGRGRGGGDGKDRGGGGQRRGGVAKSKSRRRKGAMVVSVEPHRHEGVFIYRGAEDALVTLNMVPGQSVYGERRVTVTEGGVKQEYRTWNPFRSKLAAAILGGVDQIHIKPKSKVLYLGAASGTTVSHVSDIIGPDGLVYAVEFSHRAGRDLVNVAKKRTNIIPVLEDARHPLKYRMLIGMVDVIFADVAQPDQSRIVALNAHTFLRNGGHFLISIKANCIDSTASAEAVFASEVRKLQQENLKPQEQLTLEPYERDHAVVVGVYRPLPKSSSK
inactive: [1] -0.017 | [2] 0.013 | [3] 0.037 | [4] -0.002 | [5] -0.062

EDC3 (UniProt Q96F86)
inactive: [1] 0.036 | [2] 0 | [3] 0.028 | [4] 0.031 | [5] 0.008

FMNL1 isoform 3 (UniProt O95466)
inactive: [1] 0.104 | [2] -0.01 | [3] 0.057 | [4] 0.027 | [5] 0.082

EIF2B3 (UniProt Q9NR50)
inactive: [1] -0.047 | [2] 0.008 | [3] -0.01 | [4] 0.004 | [5] 0.107

FAU (UniProt E9PR30)
inactive: [1] 0.001 | [2] 0.06 | [3] -0.008 | [4] 0.018 | [5] 0.135

EPB41 (UniProt P11171)
inactive: [1] -0.004 | [2] -0.021 | [3] -0.023 | [4] 0.027 | [5] 0.032
